The full list was thinned out, with hits kept by preference.
Pf apPOL block = Pf-apPOL DNA polymerase inhibition; Recombinant Pf-apPOL, molecular beacon fluorescence, 1.5 h; inhibition, % at 10 µM; hit rate 0.25% among 210,000; AID 1794808
mHTT CaM bind = disrupts binding of mutant huntingtin to calmodulin; P42858; AlphaScreen His-mHTT/GST-CaM binding, luminescence; inhibition, % at 15 µM; hit rate 3.6% among 190,000
Of the large screens only hits and unclear results are named; the others gave an inactive call. Cut-off read from the data, not from the text of the source: active = inhibition above about 50%; inactive = the rest.

COc1ccc(C2/C=C\CN(CC(C)C)[C@@H](Cc3ccccc3)C(=O)N2Cc2ccc(F)cc2)cc1 (stereo partly specified)	none
CC1=C(C(=O)Nc2cccc(C(F)(F)F)c2)C2(CCCCCC2)OC1=O	mHTT CaM bind 98
O=C(NCCc1c[nH]c2ccccc12)c1cc2nc(-c3ccco3)cc(C(F)(F)Cl)n2n1	mHTT CaM bind 76
COCCCNC(=O)C1CCCN(c2nccc(C)n2)C1 (stereo unspecified)	none
COc1cccc(CNC(=O)c2cn3cccc(C)c3n2)c1	none
O=S(=O)(c1ccc2[nH]c3c(c2c1)CCCC3)N1CCCc2ccccc21	mHTT CaM bind 77
O=[N+]([O-])c1cccc(S(=O)(=O)N(Cc2ccccc2)Cc2ccccc2)c1	none
CC(=O)NCc1csc(C2CCN(C(=O)c3ccc(C)c(C)c3)CC2)n1	none
OC(CN1CCN(c2ccccn2)CC1)c1ccc2c(c1)OCO2 (stereo unspecified)	none
Cc1cc(C)c(C)c(S(=O)(=O)N2CCC(c3c[nH]c4c(C)cccc34)CC2)c1C	mHTT CaM bind 50
COc1ccc(C2=NN(C(=O)CN(C)C(C)=O)C(c3ccc(C)cc3)C2)cc1 (stereo unspecified)	none
Cc1cccc(N2CCN(C(=O)c3cccc(Br)c3)C(C)C2=O)c1C (stereo unspecified)	none
c1c[nH]c(CN2CCC(OCc3nc(-c4cnccn4)no3)CC2)c1	none
CC1(C)C2CCC1(C)C(OCC(O)CN1CCCCC1)C2 (stereo unspecified)	none
CCOc1ccc2nc(C)cc(Nc3ccc(N4CCOCC4)cc3)c2c1	none
NC(=O)CSc1nc2ccccc2nc1SCC(N)=O	none
O=C1/C(=C/c2cc([N+](=O)[O-])cc(Br)c2O)Sc2ccccc21	mHTT CaM bind 89
O=C(O)c1ccc(COc2cc([N+](=O)[O-])cc3cccnc23)cc1	none
Cn1ncc(N2CCCC(C(=O)NCCCc3ccccc3)C2)cc1=O (stereo unspecified)	none
CN(C)c1cccc(OCc2noc(-c3cccc(Cl)c3)n2)c1	mHTT CaM bind 61.7
COC(=O)c1ccc(CN2CCN(c3ccc(Cl)cc3C)C(=O)C2C)cc1 (stereo unspecified)	none
CSc1ccc(NC(=O)c2cn3c(n2)CSCC3)cc1	none
COCOCCn1cc(CN2CCS(=O)(=O)N(Cc3ccc(-c4ccccc4)cc3)C(C)C2=O)nn1 (stereo unspecified)	mHTT CaM bind 59
Cc1nc2c(C(=O)NCCc3ccc(Cl)cc3)cnn2c(C)c1Cc1ccc(F)cc1	mHTT CaM bind 80
COc1cccc2c1OC1(CCCCC1)N1N=C(c3ccccc3)CC21 (stereo unspecified)	none
Cc1ccc2[nH]cc(CCN3CC(C(=O)Nc4ccc(F)c(Cl)c4)CC3=O)c2c1 (stereo unspecified)	mHTT CaM bind 54
COc1ccccc1-c1coc2c3c(ccc2c1=O)OCN(C1CC(C)(C)NC(C)(C)C1)C3	none
COc1ccc(OC)c(Nc2nc(-c3sc(N)nc3C)cs2)c1	mHTT CaM bind 80.7
COc1cc(-c2ccc(O)cc2)cc(=O)c2c(C)oc(C)c12	none
COC(=O)C(C#N)=CC=Cc1ccccc1	none (no result: mHTT CaM bind)
O=C(c1cnccn1)N1CCCC(c2cc(-c3ccc(F)cc3)n[nH]2)C1 (stereo unspecified)	none
COc1ccc(OC)c(C2C3=C(CC(C)(C)CC3=O)Nc3ccc4ncccc4c32)c1 (stereo unspecified)	mHTT CaM bind 52
CCCn1c(=N)c(C(N)=O)cc2c(=O)n3ccccc3nc21	none
CC1CCN(c2nccc(C(=O)N3CCN(c4cccc(Cl)c4)CC3)n2)CC1	none
COc1ccc(C(=O)N2CCc3cc(OC)c(OC)cc3C2)cc1OC	none
O=C1CSC(c2ccccc2[N+](=O)[O-])N1c1ccc(Cl)c(Cl)c1 (stereo unspecified)	none
NC(=O)c1ccccc1NC(=O)c1ccccc1[N+](=O)[O-]	none
CCOc1ccc(NC(=O)C2CC(=O)N(CCc3c[nH]c4ccc(F)cc34)C2)cc1 (stereo unspecified)	none
O=[N+]([O-])c1ccc(OCCOc2cccc3cccnc23)cc1	none
COc1cccc(C2C=C(c3ccc(C)cc3)Nc3ncnn32)c1 (stereo unspecified)	none
Oc1c(C=NCCc2ccccc2)[nH]c2ccc(Br)c(Cl)c12	mHTT CaM bind 86
Cc1ccccc1CC(=O)N1CCc2cn(C)c3cccc(c23)C1	none
Cc1cccc(-c2cc3n(n2)CCCN(C(=O)Cc2ccccc2F)C3)c1	mHTT CaM bind 73
O=C(CCCn1cccc1)Nc1ccc2c(c1)OCCO2	Pf apPOL block 78
O=S(=O)(c1ccc(F)cc1)N1CCN(Cc2ccsc2)CC1	none
CCC1=NN(C(=O)c2ccccc2O)C(O)(c2ccc(Br)cc2)C1 (stereo unspecified)	mHTT CaM bind 91
CCc1ccc(NC(=O)CSc2nnc(-c3ccco3)c(-c3ccco3)n2)cc1	mHTT CaM bind 92
CC1CCC2C(=O)N(c3ccc(NCC(C)(C)CN(C)C)c([N+](=O)[O-])c3)C(=O)C2C1 (stereo unspecified)	none
COc1cc(CN2CCN(c3cc(C)ccc3C)CC2)cc(I)c1O	mHTT CaM bind 85
